Assay [1] relates to C33A. Description: Primary qHTS to identify gynecologic anti-cancer compounds using libraries of approved drugs and bioactive compounds (AID 1345084). Further: nearly all actives have a fitted effect of over 55% in size. Further: potency means the concentration at half of the fitted maximal effect. The settings on record: Gynecologic cancer cell panel viability, ATPlite luminescence, 48 h; series mostly up to 57.5 µM. Summed up:
(§1)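 48 h compound exposure at 37 C, 5% CO2; five-point qHTS. ATPlite luminescence readout of cell ATP.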
On the technique in general: qHTS replaces the single test concentration by a dilution series.

Assay [2] has as its system CAOV3. Described as above. The settings on record: Gynecologic cancer cell panel viability, ATPlite luminescence, 48 h; series mostly up to 57.5 µM. The method in brief: as §1
(ATP-based viability assays read luminescence as a measure of living cells.)

The test system of assay [3] is CASKI. The assay is described as above. Particulars: Gynecologic cancer cell panel viability, ATPlite luminescence, 48 h; series mostly up to 57.5 µM. The method in brief:
as §1

The subject of assay [4] is Es-2. Described as above. Particulars: Gynecologic cancer cell panel viability, ATPlite luminescence, 48 h; series mostly up to 57.5 µM. The method in brief:
as §1

Assay [5] has as its system HeLa. Described as above. The settings on record: Gynecologic cancer cell panel viability, ATPlite luminescence, 48 h; series mostly up to 57.5 µM. The method in brief: as §1
The subject of assay [6] is Hek293T. The assay is described as above. Particulars: Gynecologic cancer cell panel viability, ATPlite luminescence, 48 h, control line for the selectivity index; series mostly up to 57.5 µM. The method in brief: as §1
For assay [7], the system named is JEG-3. Described as above. Particulars: Gynecologic cancer cell panel viability, ATPlite luminescence, 48 h; series mostly up to 57.5 µM. Summed up:
as §1

For assay [8], the system named is OV90. The description is as above. The settings on record: Gynecologic cancer cell panel viability, ATPlite luminescence, 48 h; series mostly up to 57.5 µM. Summed up: as §1
The test system of assay [9] is PA-1. The description is as above. Particulars: Gynecologic cancer cell panel viability, ATPlite luminescence, 48 h; series mostly up to 57.5 µM. Summed up: as §1
The test system of assay [10] is SKOV3. The description is as above. Particulars: Gynecologic cancer cell panel viability, ATPlite luminescence, 48 h; series mostly up to 57.5 µM. Summed up: as §1
For assay [11], the system named is Tov112D. Described as above. Particulars: Gynecologic cancer cell panel viability, ATPlite luminescence, 48 h; series mostly up to 57.5 µM. The method in brief:
as §1

The test system of assay [12] is Tov-21-G. Described as above. The settings on record: Gynecologic cancer cell panel viability, ATPlite luminescence, 48 h; series mostly up to 57.5 µM. Summed up: as §1
Assay [13] is described as follows: qHTS assay to identify inhibitors of the type 1 interferon - major histocompatibility complex class I in skeletal muscle: Counter screen cell viability and HiBit confirmation (AID 1347412). Further: nearly all actives have a fitted effect of over 60% in size. Particulars: iHSKM muscle cells + IFN-b, HiBiT or CellTiter-Glo, 24 h; Viability; at 45.9 µM (top of the series). Summed up: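 Myoblasts (C25cl48, HLA-B HiBiT) seeded in medium without dexamethasone, IFN-b 4 ng/ml added except unstimulated columns; 1 hr later compounds pinned (12-pt 1:3, top 46 uM final). Incubated 24 hrs, lysed 10 min, luminescence measured.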

SMILES strings stand for the structures. Results filed as inconclusive are left out. A number with no mark means an inactive call. Active and inactive are the calls of the source. The call rests on the fitted dose curve; in most records, active means well fitted curve in the direction sought with a large enough effect; inconclusive means small, poorly fitted or top-dose-only effect, or another doubt; inactive means no such curve, though single readings can be large; an effect the other way counts as inactive or inconclusive.
On the % scale 0 is the no-effect control and ±100 the full control effect.

`CC1OC2OC(=O)C3(C)CC4C5(CO5)C5=CC(=O)OC(C)(C)C5=CC(=O)C4(C)C(C1=O)C23` (stereo unspecified): the Potency result in assay [1], in [2], in assay [3], in assay [4], in assay [5] and in [6] was “inactive” each time. Further, the Potency result in assay [7], in assay [8], in [9], in assay [10] and in assay [11] was “inactive” each time.

For `COc1ccc(NC(=O)C2C[C@H](C)CC[C@H]2C(C)C)cc1` (stereo partly specified), the Potency result in [1], in assay [2], in assay [3], in [4], in [5] and in [6] was “inactive” throughout. Further, the Potency entry in assay [7], in assay [8], in [9], in [10], in [12] and in assay [11] was “inactive” throughout.

As to `Cn1ncc2cc(-c3cnc(N)c(Cl)c3N3CCC4(CCNC4=O)CC3)ccc21`, the Potency result in assay [1], in [2], in assay [3], in assay [4], in assay [5] and in assay [6] was “inactive” throughout. In addition, the Potency result in [7], in assay [8], in [9], in assay [10], in [12] and in [11] was “inactive” throughout. In addition, in [13], the activity change, negative = inhibition was 5.32%.

As for `CCOC(=O)N1CCC(CN(Cc2ccc(Cl)cc2)Cc2ccc([N+](=O)[O-])s2)C1` (stereo unspecified), the Potency entry in assay [1], in assay [2], in [3], in assay [4], in assay [5] and in assay [6] was “inactive” throughout. Besides, the Potency result in [7], in [8], in [9] and in [12] was “inactive” throughout.

`COc1cc2c(cc1OC(C)C)[C@H](c1ccc(Cl)cc1)N(c1ccc(N(C)CC3CCC(N4CCN(C)C(=O)C4)CC3)cc1)C(=O)C2` (stereo partly specified): the Potency entry in assay [1], in assay [2], in assay [3], in [4], in assay [5] and in [6] was “inactive” throughout. Also, the Potency entry in assay [7], in assay [8], in assay [10] and in assay [11] was “inactive” throughout. The Potency in assay [9] is 11.2 µM (active).

In the case of `COc1cc(NC(=O)c2cc(C3CC3)on2)c(OC)cc1Cl`, the Potency result in [1], in assay [2], in assay [3], in [4], in assay [5] and in assay [6] was “inactive” throughout. Moreover, the Potency result in assay [7], in [8], in assay [9], in [10], in assay [12] and in assay [11] was “inactive” in each case.

Consider `CC(C)/C=C1\NC(=O)C(C(C)C)n2c1nc1ccccc1c2=O` (stereo unspecified), for which the Potency entry in assay [1], in assay [2], in assay [3], in [4], in assay [5] and in assay [6] was “inactive” throughout. Also, the Potency entry in [7], in [8], in [9], in assay [10], in assay [12] and in assay [11] was “inactive” throughout.

Take `O=C(Nc1ccc(C(F)(F)F)cn1)N1CCN(c2ncccc2C(F)(F)F)CC1`: the Potency result in [1], in assay [2], in assay [3], in assay [4], in [5] and in assay [6] was “inactive” throughout. For the same compound, the Potency result in [7], in assay [8], in [9], in assay [10], in assay [12] and in [11] was “inactive” each time.

Regarding `C[C@@H]1C[C@H]2O[C@@]3(O[C@@H]2C(C)(C)O)C(O)[C@@]2(C)C4CCC5C(C)(C)[C@@H](O[C@H]6OC[C@H](O)[C@@H](O)[C@@H]6O)CC[C@@]56C[C@@]46CC[C@]2(C)C13` (stereo partly specified), the Potency result in assay [1], in [2], in assay [3], in [4], in [5] and in assay [6] was “inactive” each time. The Potency result in [7], in assay [8], in assay [9], in [10], in [12] and in [11] was “inactive” each time.

With `Cc1cc2c(cc1N1C(=O)c3cccc4c(CCCO)ccc(c34)C1=O)n(C)c(=O)n2C`, the Potency result in assay [1], in assay [2], in [3], in [4], in assay [5] and in assay [6] was “inactive” in each case. Moreover, the Potency result in [7], in assay [8], in assay [9], in assay [10], in assay [12] and in assay [11] was “inactive” in each case.

Regarding `CCN(c1cc(-c2ccc(CN3CCOCC3)cc2)cc(C(=O)NCc2c(C)cc(C)[nH]c2=O)c1C)C1CCOCC1`, the Potency result in [1], in [2], in assay [3], in assay [4], in [5] and in [6] was “inactive” in each case. Moreover, the Potency entry in [7], in [8], in [9], in assay [10], in [12] and in assay [11] was “inactive” each time.

As for `Cc1ccc(F)cc1S(=O)(=O)N[C@@H]1CCN(Cc2ccc(OC(C)C)cc2)C1`, the Potency result in [1], in assay [2], in [3], in [4], in [5] and in [6] was “inactive” in each case. In addition, the Potency entry in assay [7], in assay [8], in [9], in assay [10], in assay [12] and in assay [11] was “inactive” each time.

On to `CC(C)(Cc1ccccc1)NCC(O)c1ccc(O)c(NS(C)(=O)=O)c1` (stereo unspecified), for which the Potency result in [1], in assay [2], in assay [3], in assay [4], in assay [5] and in assay [6] was “inactive” each time. Besides, the Potency entry in [7], in [8], in assay [9], in assay [10], in assay [12] and in assay [11] was “inactive” in each case.

Regarding `C=C1/C(=C/C=C2\CCC[C@]3(C)[C@@H]([C@H](C)/C=C/[C@H](O)C4CC4)CC[C@@H]23)C[C@@H](O)C[C@@H]1O`, the Potency entry in assay [1], in assay [2], in assay [3], in [4], in [5] and in assay [6] was “inactive” in each case. Further, the Potency result in assay [7], in assay [8], in [9], in assay [10], in [12] and in assay [11] was “inactive” each time.

As to `O=C(NC1CCC1)c1ccc(C#Cc2cccc(F)c2)nc1`, the Potency entry in assay [1], in assay [2], in assay [3], in [4], in [5] and in assay [6] was “inactive” in each case. Moreover, the Potency result in assay [7], in assay [8], in [9], in assay [10], in [12] and in assay [11] was “inactive” throughout.

Turning to `Nc1nc(OCc2cc(Br)cs2)c2[nH]cnc2n1`, the Potency entry in assay [1], in assay [2], in [3], in [4], in [5] and in assay [6] was “inactive” throughout. Further, the Potency entry in [7], in [8], in [9], in assay [10], in [12] and in assay [11] was “inactive” each time.

`CNCCN1CCC(c2cc(CN(C)C(=O)c3cccc(Oc4ccccc4)c3)ccn2)CC1`: the Potency entry in assay [1], in assay [2], in [3], in assay [4], in [5] and in assay [6] was “inactive” each time. Also, the Potency result in assay [7], in [8], in assay [9], in assay [10], in assay [12] and in assay [11] was “inactive” in each case.

The record behind these values is PubChem BioAssay (NCATS).
